Measurements as given in PubChem BioAssay AID1159580 (chemical genetic matrix, 2015).
Out of some 5,500 compounds screened, about 2,000 (36%) were called active. Inconclusive results (about 18%) are left out. No stated cut-off is given here; in the data, active means normalized growth mostly below about 0.91 (no sharp cut-off); inconclusive means no clear call, values can overlap the other calls; inactive means mostly above about 0.92. The list shows a part of the results.

Assay: chemical genetic growth profiling, strain panel (AID 1159580);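 further: tested at 20 µM; growth read once vehicle control cultures reached saturation at 30 °C; 1 = growth at the plate median or of vehicle wells; lower values mean less growth of the strain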
Conditions: S. cerevisiae deletion strains, growth OD

Measured: normalized growth

CCN1CCC[C@H]1CNC(=O)c1cc(S(N)(=O)=O)ccc1OC
inactive: locus YAL013W, strain DEP1, active compounds read low 1.02 | locus YAL040C, strain CLN3, active compounds read low 1.07 | locus YCL061C, strain MRC1 (second series), active compounds read low 1.01 | locus YDR150W, strain NUM1, active compounds read low 1.01 | locus YDR363W, strain ESC2, active compounds read low 1.03 | locus YER002W, strain NOP16, active compounds read low 1.02 | locus YGR078C, strain PAC10, active compounds read low 1.02 | locus YGR229C, strain SMI1, active compounds read low 1.02 | locus YMR307W, strain GAS1, active compounds read low 0.997 | locus YNL128W, strain TEP1, active compounds read low 0.995 | locus YNL153C, strain GIM3, active compounds read low 1.02 | locus YNL175C, strain NOP13, active compounds read low 1 | locus YNL197C, strain WHI3, active compounds read low 1.01 | locus YNL224C, strain SQS1, active compounds read low 1.01 | locus YOR083W, strain WHI5 (second series), active compounds read low 1.01 | locus YPL055C, strain LGE1, active compounds read low 1.01
